Among the data in PubChem BioAssay AID492948 (National Center for Advancing Translational Sciences (NCATS), 2010) are Potency values, retold here.

SMILES strings stand for the structures. Inconclusive results are not listed. Activity calls are given as the source filed them. Calls follow the shape of the dose curve; as a rule, active = well fitted activation curve with a large enough effect; inconclusive = small, poorly fitted or top-dose-only effect; inactive = no such curve, though single readings can be large or run the other way.
Potency is read from the fitted curve at half-maximal effect.

A short description of the assay: qHTS Assay for Agonists of the Relaxin Receptor RXFP1: V1B Hit Validation.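 Also: counter-screen in HEK293 cells expressing V1B rather than RXFP1 for selectivity; nearly all actives have a fitted effect of over 65% in size.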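 As to activation: cAMP accumulation with PDE4 inhibitor Ro 20-1724 present during compound exposure.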 The note with it: HEK293 V1B cells, cAMP TR-FRET, 30 min; series mostly up to 115 µM. The procedure, abridged: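 HEK293 cells (2000/well) were exposed to compounds for 30 min at 37C with PDE4 inhibitor Ro 20174. cAMP was read by TR-FRET after lysis, normalized to buffer and 29 nM porcine relaxin, and EC50 was fitted by Hill equation.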
A general note: Quantitative high-throughput screening tests each substance at several concentrations.
Consider `S=c1nc[nH]c2c1[nH]c1ccccc12`, for which the Potency was 6.9 µM (active).

For the compound `O=C(Cn1cnc2c(nnn2-c2ccc(F)cc2)c1=O)NCC1CCCO1` (stereo not drawn), the Potency was 8.7 µM (active).

Take `NC(=S)c1cc2ccc(O)cc2oc1=O`: the Potency was 4.35 µM (active).

For `COc1ccc(CNC(=O)CN2C(=O)NC(C)(c3cccc(Br)c3)C2=O)cc1` (stereo not drawn), the Potency result is “inactive”.

Take `CN(C)S(=O)(=O)c1ccc(C(=O)OCC(=O)Nc2cccnc2Cl)cc1`: the Potency is 19.4 µM (active).

Take `Nc1ncnc2c1ncn2C1OC(CO)C(O)C1O` (stereo not drawn): the Potency is 9.77 µM (active).

As for `Cc1cccc(NC(=O)c2ccccc2NC(=O)c2ccco2)c1`, the Potency result is “inactive”.

With `Cc1nn(CCCC(=O)NCc2ccc(F)cc2)c(=O)c2nccn12`, the Potency was 38.9 µM (active).

Regarding `COc1ccc(S(=O)(=O)N2CCOCC2)cc1NC(=O)CSc1ncnc2ccccc12`, the Potency is 13.8 µM (active).

As to `CCCN(CCC)S(=O)(=O)c1cc(CN2C(=O)c3cccnc3C2=O)ccc1OC`, the Potency was 30.9 µM (active).

Consider `CCc1cc2c(=O)nc3n(c2s1)Cc1ccccc1/C3=C(/O)c1cccc([N+](=O)[O-])c1`, for which the Potency was 3.89 µM (active).

For the compound `O=C(O)c1cc(-c2ccco2)nc2ccc(Br)cc12`, the Potency was 19.4 µM (active).

With `O=C(O)CNC(=O)c1ccccc1NC(=O)c1ccco1`, the Potency result was “inactive”.

With `Cc1cc2nc3ccc(=[N+](C)C)cc-3sc2cc1N`, the Potency entry was “inactive”.

In the case of `Cc1ccc(C(=O)Nc2ccccc2C(N)=O)o1`, the Potency result was “inactive”.

For the compound `CC(C)(C)C(=O)Nc1ccccc1C(=O)NCc1ccco1`, the Potency result was “inactive”.

For `CC[n+]1ccc(/C=C/c2ccc(N(C)C)cc2)c2ccccc21`, the Potency result was “inactive”.

Take `COc1ccc(S(=O)(=O)N2CCOCC2)cc1NC(=O)CSc1nnc2ccccn12`: the Potency was 3.88 µM (active).

For the compound `CCN(CC)CCCCCC(=O)Nc1ccccc1C(=O)Nc1ccccc1`, the Potency result is “inactive”.

On to `COc1ccc(CC(=O)N/N=C/c2cccnc2)cc1OC`, for which the Potency result was “inactive”.

`CCn1c(SCC(=O)Nc2ccc(NC(C)=O)cc2)nc2c1c(=O)n(C)c(=O)n2C`: the Potency was 30.9 µM (active).

On to `CCN(CC)CCCN1C=C2C(=O)C(C)(OC(=O)C3CCCC3)C(=O)C=C2C=C1c1ccsc1` (stereo not drawn), for which the Potency result is “inactive”.

As for `COC(=O)c1cc(CN2C(=O)c3ccccc3C2=O)c(O)c([N+](=O)[O-])c1`, the Potency was 30.9 µM (active).

As to `CCN(c1ccccc1)S(=O)(=O)c1ccc(OC)c(NC(=O)C2CC(=O)N(Cc3ccccc3)C2)c1` (stereo not drawn), the Potency result was “inactive”.

With `Cc1cccc(NC(=O)c2ccccc2NC(=O)C2CCCCC2)c1C`, the Potency entry is “inactive”.

On to `COc1ccccc1NC(=O)CCCc1nnc2n(C)c(=O)c3sccc3n12`, for which the Potency is 13.8 µM (active).

In the case of `CCC(=O)Nc1ccc(-n2nnnc2SCC(=O)NNC(=O)c2ccco2)cc1`, the Potency entry is “inactive”.

`CCOC(=O)c1sc(=NC(=O)c2ccc(S(=O)(=O)N(C)c3ccccc3)cc2)n(C)c1C`: the Potency was 30.8 µM (active).

Consider `CC1CCN(S(=O)(=O)c2ccc3nc(N4CCN(c5ccccc5)CC4)ccc3c2)CC1`, for which the Potency was 13.8 µM (active).

Take `c1ccc(-c2nnc(-c3ccccn3)c(-c3ccccn3)n2)nc1`: the Potency entry was “inactive”.

Take `Cn1c(N)c(C(=O)CSc2nn(-c3ccc(F)cc3)c(=S)s2)c(=O)n(C)c1=O`: the Potency was 19.4 µM (active).

With `COCCNC(=O)NC(=O)COC(=O)C12CC3CC(CC(NC(C)=O)(C3)C1)C2`, the Potency entry was “inactive”.

As to `Cc1ccc(C(=O)Nc2cccc(C(F)(F)F)c2)cc1NC(=O)c1cnnc2ccccc12`, the Potency result is “inactive”.

Take `Cn1c2ccccc2c2nnc(SCC(=O)Nc3cccc(C(=O)O)c3)nc21`: the Potency is 21.9 µM (active).

With `CN(Cc1ccccc1)C(=O)c1ccccc1NC(=O)c1ccco1`, the Potency entry is “inactive”.

Turning to `O=C(OCc1nc2ccsc2c(=O)[nH]1)c1cccc(S(=O)(=O)N2CCOCC2)c1`, the Potency was 34.6 µM (active).

As to `N#Cc1c(N)nc(SCC(=O)C23CC4CC(CC(C4)C2)C3)c(C#N)c1-c1ccc(Cl)cc1`, the Potency was 12.3 µM (active).

For the compound `Cc1cccn2c(=O)c(/C=C3\SC(=S)NC3=O)c(NCCCN3CCOCC3)nc12`, the Potency is 4.35 µM (active).
